Screening results (PubChem)
Tau fibril ThT: blocks human tau fibril formation measured by thioflavin T; P10636; actives 2.1% (n = 270,000); recombinant tau K18 P301L, heparin-induced fibrillization, ThT fluorescence; Potency, µM (doses to about 57.4 µM), for the others: top-dose activity, negative = inhibition, most hits filed as inhibitors; also: potency is read from the fitted curve at half-maximal effect; nearly all actives have a fitted effect of over 55% in size
Target sequence (P10636 561-689 P618L limits assumed): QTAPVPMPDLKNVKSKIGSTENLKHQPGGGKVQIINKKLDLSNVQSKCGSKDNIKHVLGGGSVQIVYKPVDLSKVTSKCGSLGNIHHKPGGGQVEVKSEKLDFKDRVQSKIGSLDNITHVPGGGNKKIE
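In this qHTS, human K18 P301L tau is incubated with compound and heparin for 6 hr at 37 C, and Thioflavin T fluorescence then reports fibril load.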
Tau fibril FP: tau fibrillization inhibition (FP). actives 0.39% (n = 280,000). K18 P301L tau heparin fibrillization, Alexa594 FP, 6 h. Potency, µM (doses to about 57.7 µM), inactives show top-dose activity, negative = inhibition, hits mostly inhibitors; also: potency is read from the fitted curve at half-maximal effect; nearly all actives have a fitted effect of over 55% in size
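Steps: dispense K18 P301L tau (15 uM plus 0.24 uM Alexa 594 tracer, final) in pH 7 sodium acetate; add compound; add heparin (20 uM final); incubate 6 hr, 37 C; add ThT (30 uM final); after 1 hr ambient, read FP.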
FBPA coupling cs: counter-screen for Giardia aldolase inhibitors: coupling enzyme system; actives 0.67% (n = 290,000); activity change, negative = inhibition, % at 58.2 µM, hits read low; coupling enzyme system counterscreen, AmpLite Red fluorescence; in the data active = activity change below about -30%
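Compounds tested against the coupling enzymes alone at 57.5 uM final; readout was AmpLite Red fluorescence (525/598 nm) after 20 min at RT.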
Sfp inh: blocks B. subtilis Sfp PPTase activity. Q9F4F7. Biochemical Sfp PPTase activity, qHTS. actives 3.5% (n = 310,000). Potency, µM, without a hit: largest response in the series, negative = inhibition, most hits filed as inhibitors;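 also: the enzyme is Sfp with the accession as filed and its product quenches rhodamine fluorescence; potency is read from the fitted curve at half-maximal effect; 0% = enzyme reaction without inhibitor and -100% = no enzyme wells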
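Reaction rates are the 30-min fluorescence difference (ex 525, em 598 nm) in wells containing 15 nM Sfp, 5 uM rhodamine-CoA and 12.5 uM BHQ-2-YbbR at pH 7.6 with 10 mM MgCl2.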
Tau fluor cs: counter-screen for tau fibril formation inhibitors; actives 0.93% (n = 280,000); tau K18 P301L (four-repeat tau fragment) Alexa594 fluorescence, heparin fibrillization; Potency, µM (top dose mostly 57.7 µM), inactives show top-dose activity change, negative = decrease; AID 1463; also: potency is read from the fitted curve at half-maximal effect; nearly all actives have a fitted effect of over 55% in size
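Human K18 P301L tau (15 uM unlabeled plus 0.24 uM Alexa 594-labeled, final) in 100 mM sodium acetate pH 7 was mixed with compound and 20 uM heparin and incubated 6 hr at 37 C.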
G9a block: G9a (human) methyltransferase inhibition | Q96KQ7 | G9a H3K9 monomethylation, AlphaScreen, 2 h | Potency, µM (series often up to 102 µM), for inactives: top-dose activity, negative = inhibition, hits mostly inhibitors | actives 8.8% (n = 350,000) | AID 504332; also: potency is read from the fitted curve at half-maximal effect; nearly all actives have a fitted effect of over 75% in size
Target sequence (Q96KQ7 913-1193 limits assumed): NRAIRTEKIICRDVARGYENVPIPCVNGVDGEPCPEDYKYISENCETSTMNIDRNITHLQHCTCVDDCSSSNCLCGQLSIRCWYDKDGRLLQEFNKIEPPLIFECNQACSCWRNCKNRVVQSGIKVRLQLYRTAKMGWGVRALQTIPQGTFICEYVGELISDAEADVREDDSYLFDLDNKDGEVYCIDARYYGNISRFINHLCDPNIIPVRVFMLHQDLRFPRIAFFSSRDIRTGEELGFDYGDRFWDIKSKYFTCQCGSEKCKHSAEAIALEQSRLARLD
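Step 1: enzyme (final 20 nM) with compound, 15 min RT. Step 2: substrate peptide 500 nM and SAM 20 uM, 2 h RT. Step 3: anti-H3K9me1 antibody and AlphaScreen beads, 10 min, then plate read.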
* hit, by the source's call; u = inconclusive; x = not tested or not shown; ! = a repeat was not active; [ ] = another dose, or the depositor's remark. Shown are actives, neighbours in structure and some others; about 11% of the full set was active somewhere. Unless noted, calls follow the shape of the dose curve; as a rule, active = well fitted curve in the direction sought with a large enough effect; inconclusive = small, poorly fitted or top-dose-only effect, or another doubt; inactive = no such curve, though single readings can be large; an effect the other way counts as inactive or inconclusive. Unless noted, % is scaled to controls: 0 for no effect and ±100 for the full control effect.

SMILES	Tau fibril ThT	Tau fibril FP	FBPA coupling cs	Sfp inh	Tau fluor cs	G9a block
COc1ccc(C(CNC(=O)C(CCSC)NC(=O)c2ccccc2Cl)N2CCOCC2)cc1 (stereo unspecified)	x	x	x	x	x	2%
CC(C(=O)O)N1C(=O)C2C3CC(C2C1=O)C1C(c2ccccc2)c2sc(=O)[nH]c2SC31 (stereo unspecified)	-3%	-7%	6	-15%	7%	-5%[59 µM]
CS(=O)(=O)c1sc2nc(-c3cccs3)cc(-c3ccccc3)c2c1N	u	-3%	1	10µM*	-12%	u
CCN(CC)CCNC(=O)C1CCN(c2nn3cc(-c4ccc(F)cc4)nc3s2)CC1	-14%	8%	x	x	-11%	u
O=C(O)CC/C(=N\Nc1ccccc1[N+](=O)[O-])c1cccs1	x	x	9	12%	x	35µM*
COc1ccc(CCNC(=O)C(=O)NCC2OCCN2S(=O)(=O)c2ccc(Cl)cc2)cc1OC (stereo unspecified)	x	x	2	4%	x	26%[59 µM]
Cc1ccc(S(=O)(=O)N/N=C/c2ccc3nccnc3c2)cc1	3%	9%	8	3%	1%	3.2µM*
O=[N+]([O-])c1ccc2[nH]c(O)c(N=NC(=S)Nc3cccnc3)c2c1	2.2µM*	12%	-3	u	u	17%[12.7 µM]
Cc1ccc(OCCn2ccc(=O)[nH]c2=O)cc1C	-13%	-6%	-3	16%	-9%	13%[59 µM]
CCCn1nnc(NC(=O)/C=C/c2ccccc2)n1	1%	3%	0	11%	1%	11%
CC1CCN(C(=O)CSc2nc3c([nH]c4ccccc43)c(=O)n2-c2ccccc2)CC1	8%	4%	x	x	7%	1%[59 µM]
Cc1cccc(OCC(=O)Nc2nc3ccc([N+](=O)[O-])cc3s2)c1C	-15%	-1%	-1	11%	-19%	-9%
CCOC(=O)c1c(C)[nH]c(C)c1S(=O)(=O)N(C)CC(=O)N1CCN(c2ccccc2OC)CC1	-10%	-2%	x	x	-17%	-25%[59 µM]
CN(C)C(=S)NC(=O)C(c1ccccc1)c1ccccc1	-4%	-13%	-1	6%	-8%	79µM*
O=S(=O)(c1ccc(Br)cc1)c1nnn2c1nc(Nc1cccc(C(F)(F)F)c1)c1sccc12	10%	u	x	x	-26%	-16%[59 µM]
Cc1ccc(Cl)cc1-n1ncc2c(Nc3cccc(C)c3C)ncnc21	-8%	4%	x	x	-8%	-24%[59 µM]
Cc1ccc(-n2nnc(-c3nc(-c4cccs4)no3)c2N)cc1C	-1%	1%	x	x	9%	u
CCOC(=O)N1CCc2c(sc(NCc3sccc3C)c2C(=O)Nc2cc(OC)ccc2OC)C1	u	-2%	x	x	u	2.8µM*
O=C1C=CC(=O)N1c1cccc(-c2ccccc2)c1	-12%	-14%	5	1.8µM*	-4%	1µM*
Cc1ccc2sc(N(CCCN(C)C)C(=O)CN3C(=O)c4ccccc4C3=O)nc2c1C	u	-7%	-1	-8%	-14%	50µM*
COc1cc2c(cc1OC)CN(C(=O)C1CCCN1S(=O)(=O)c1ccc(C)cc1)CC2 (stereo unspecified)	x	x	1	2%	x	x
O=C(CSc1nc(-c2ccccc2)[nH]c1-c1ccccc1)Nc1ccc2c(c1)OCCO2	u	-14%	x	x	10µM*[quencher]	u
Cc1[nH]n(C(N)=S)c(=O)c1N=Nc1cc(-c2ccc(Br)cc2)[nH]n1	2.2µM*	3%	2	4%	u	-49%
CCCN1CCC(NC(=S)Nc2ccc(OC)c(OC)c2)CC1	-1%	3%	2	-5%	7%	50µM*
O=C(NCc1ccco1)c1ccc2c(=O)n(CC3CCCO3)c(=S)[nH]c2c1 (stereo unspecified)	-11%	-6%	0	-12%	-9%	8.9µM*
SMILES	Tau fibril ThT	Tau fibril FP	FBPA coupling cs	Sfp inh	Tau fluor cs	G9a block
Cc1ccc(OCC(=O)NNC(=O)CSC(=S)N2CCCC2)cc1	x	x	x	x	x	45µM*
CCc1ccc(NC(=O)CCc2c(C)nc3nc(-c4cc(OC)cc(OC)c4)nn3c2C)cc1	-7%	15%	x	x	-17%	2%[59 µM]
Cn1c(=O)c2c(-c3ccccc3F)c3c(nc2n(C)c1=O)-c1ccccc1C3O (stereo unspecified)	-7%	11%	-1	13%	-4%	10µM*
CCN(CC)c1ccc(CNc2ccc3c(c2)ncn3CC)cc1	x	x	0	-19%	x	22µM*
COc1ccc(C2CC(c3ccccc3)Oc3cc4c(cc32)OCO4)cc1 (stereo unspecified)	x	x	-23	45µM*!	x	x
O=C(CN1CCN(C(=O)c2ccco2)CC1)Nc1cc(Cl)ccc1Cl	-3%	3%	3	-10%	-2%	-10%[0.0925 µM]
CC(=O)c1cccc(NC(=O)Nc2cc3c(cc2N2CCCC2)n(C)c(=O)n3C)c1	u	2%	x	x	u	-24%[59 µM]
O=C(NCCc1ccc(Cl)cc1)c1nc(-c2cccc(F)c2)n2c1CCCCC2	-4%	16%	x	x	1%	25µM*
CC(=O)C1=C(c2cccc([N+](=O)[O-])c2)N(C(C)=O)n2c(C)nnc2S1	3.5µM*	u	2	-11%	-29%	10µM*
Nc1ncc(S(=O)(=O)NCc2ccccc2)cn1	-1%	-2%	x	x	-3%	7%[59 µM]
Cc1ccc2nc(CSc3nnc(-c4ccncc4)n3C)cc(=O)n2c1	-3%	0%	-1	10%	-1%	40µM*
O=C(N/N=C/c1ccc(O)cc1)c1cc[n+](Cc2ccccc2)cc1	u	5%	2	0%	-17%	u
COc1cccc(Cn2c(=O)c3[nH]cnc3n(-c3ccccc3C)c2=O)c1	x	-14%	1	-1%	0%	71µM*
CCC1CCCCN1CCCNC(=O)c1ccc2c(c1)N(Cc1cccc(Cl)c1)C(=O)c1ccccc1S2(=O)=O (stereo unspecified)	-12%	u	x	x	u	u
Cc1ccccc1Nc1nn2c(=O)c3ccc(C(=O)NCC(C)c4ccccc4)cc3nc2s1 (stereo unspecified)	u	u	x	x	-23%	-5%[59 µM]
COc1ccc(Br)cc1CNC(=O)Nc1cccs1	u	8%	0	50µM*	u	u
COC(=O)c1[nH]c2cc(OC)ccc2c1NC(=O)c1c(F)cccc1F	-5%	14%	0	-7%	u	-50%
COc1ccc(CN(C(=O)c2cc3ccccc3oc2=O)C2CCS(=O)(=O)C2)cc1OC (stereo unspecified)	-7%	-5%	0	-1%	0%	-7%
COc1ccc(NC(=O)CSc2nnc(NC(=O)Nc3ccccc3)s2)c(OC)c1	-4%	u	x	x	-5%	-24%[59 µM]
O=C1CCCN1c1ccc(N2CCCC2=O)cc1	x	x	-1	21%	x	13%[59 µM]
